# Assay outcomes: PubChem, National Center for Advancing Translational Sciences (NCATS)
# A selection: hits, their analogues and other compounds. The true share with any hit is near 15%.
# RORgamma inh: qHTS for inhibitors of ROR gamma transcriptional activity | Nuclear receptor ROR-gamma (Mus musculus), P51450 | Drosophila S2 Gal4-RORgamma UAS-luciferase reporter, 20 h | Potency, µM (highest dose often 53.6 µM), inactives show at the top dose activity change, negative = inhibition, usual class: inhibitors | hit rate 5.4% among 310,000 | AID 2551, 2010; note: nearly all actives have a fitted effect of over 60% in size
#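 Using a luciferase readout, inhibitors were identified by reduced reporter activity in Drosophila cells coexpressing a copper-inducible Gal4–ROR gamma fusion and UAS-driven Photinus luciferase, incubated 20 hr after 700 uM copper sulfate.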
# TDP1 cell noCPT: qHTS for Inhibitors of human tyrosyl-DNA phosphodiesterase 1 (TDP1): qHTS in cells in absence of CPT. hit rate 15% among 420,000. DT40 Tdp1-/- hTDP1 cells, no CPT, ATP luminescence, 48 h. Potency, µM (series often up to 46.2 µM), for the others: top-dose activity change, negative = growth inhibition, most hits filed as inhibitors; note: nearly all actives have a fitted effect of over 55% in size
#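 Stably hTDP1-transfected Tdp1-null chicken DT40 cells were treated with library compounds minus camptothecin and grown for at least 48 hr at 37 °C, after which cellular ATP was quantified by luminescence.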
# TDP1 cell CPT: qHTS for Inhibitors of human tyrosyl-DNA phosphodiesterase 1 (TDP1): qHTS in cells in presence of CPT; hit rate 12% among 420,000; Potency, µM (highest dose often 46.2 µM), without a hit: top-dose activity change, negative = growth inhibition, most hits filed as inhibitors; chicken DT40 Tdp1-/-;hTDP1 cells + 20 nM CPT, ATP luminescence, 48 h; note: nearly all actives have a fitted effect of over 55% in size
#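 Cell growth measured by CellTiter-Glo luminescence after a minimum 48 h, 37 C compound exposure with 20 nM CPT in Tdp1-knockout DT40 cells stably expressing hTDP1, seeded 400/well; qHTS titration format.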
# ELG1 DNA repair: qHTS screen for small molecules that inhibit ELG1-dependent DNA repair in human embryonic kidney (HEK293T) cells expressing luciferase-tagged ELG1; HEK293T ELG1-luciferase reporter, luminescence, 16 h; DNA damage induced by 5-fluorouridine; Potency, µM (doses to about 46.1 µM), without a hit: top-dose activity change, negative = inhibition, actives largely listed as inhibitors; hit rate 2.3% among 330,000; AID 504467, 2011; note: nearly all actives have a fitted effect of over 55% in size
#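 5-Fluorouridine DNA damage + compound/DMSO, 2,000 cells/well, 16 h, 37 °C/5% CO2. ONE-Glo, 30 min RT, luminescence. Readout = decrease in reporter signal.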
# Gal4-VP16 FLuc: VP16 counterscreen qHTS for inhibitors of ROR gamma transcriptional activity. Potency, µM (series often up to 53.6 µM), inactives show at the top dose activity, negative = inhibition, actives largely listed as inhibitors. AID 2546, 2010. hit rate 3.5% among 310,000. Drosophila S2 Gal4-VP16 UAS-luciferase, luminescence, 20 h;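 note: Gal4-VP16 expression switched on by copper sulfate through the metallothionein promoter; nearly all actives have a fitted effect of over 50% in size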
# ALOX12 inh: Primary qHTS assay for inhibitors of human arachidonate 12S-lipoxygenase (ALOX12): Round 2 | Polyunsaturated fatty acid lipoxygenase ALOX12 (Homo sapiens), P18054 | purified 12hLO, xylenol orange hydroperoxide absorbance | Potency, µM (top dose mostly 108 µM), inactives show at the highest dose activity change, negative = inhibition, actives largely listed as inhibitors | hit rate 1.1% among 580,000 | AID 1671190, 2021
# Target sequence (P18054 whole entry, looked up): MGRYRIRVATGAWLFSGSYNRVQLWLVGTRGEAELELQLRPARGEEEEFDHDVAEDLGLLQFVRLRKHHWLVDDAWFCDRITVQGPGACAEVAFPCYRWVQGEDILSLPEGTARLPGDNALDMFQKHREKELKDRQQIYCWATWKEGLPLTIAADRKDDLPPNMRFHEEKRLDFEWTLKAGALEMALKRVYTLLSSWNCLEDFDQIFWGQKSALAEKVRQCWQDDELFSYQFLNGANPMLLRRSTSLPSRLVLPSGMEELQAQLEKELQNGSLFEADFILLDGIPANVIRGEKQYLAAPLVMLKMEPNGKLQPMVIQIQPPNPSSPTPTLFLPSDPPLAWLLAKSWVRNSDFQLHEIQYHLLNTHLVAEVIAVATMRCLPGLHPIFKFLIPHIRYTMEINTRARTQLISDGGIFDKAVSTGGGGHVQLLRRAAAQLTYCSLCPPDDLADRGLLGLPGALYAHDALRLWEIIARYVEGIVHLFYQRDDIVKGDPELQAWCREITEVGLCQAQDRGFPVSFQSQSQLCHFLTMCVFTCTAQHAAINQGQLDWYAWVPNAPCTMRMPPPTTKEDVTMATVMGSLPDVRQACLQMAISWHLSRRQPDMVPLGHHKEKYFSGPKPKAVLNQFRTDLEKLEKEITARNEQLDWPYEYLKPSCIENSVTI
#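 Purified human 12hLO (150 nM final) in 25 mM Hepes, 0.01% Triton X-100, pH 7.0 was preincubated 15 min at room temperature with compound. Then 40 uM arachidonic acid was added, 30 min. Hydroperoxide was read by Fe-XO absorbance ratio 573/405 nm.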
# * = called active by the depositor; i = inactive; ? = inconclusive; / = no result shown; [ ] = another dose, or the depositor's remark. Calls come from the whole dose curve; as a rule, active = well fitted curve in the direction sought with a large enough effect; inconclusive = small, poorly fitted or top-dose-only effect, or another doubt; inactive = no such curve, though single readings can be large; an effect the other way counts as inactive or inconclusive. % is set by controls: 0 for no effect and ±100 for the full control effect; potency is the fitted concentration of half-maximal effect.
SMILES,RORgamma inh,TDP1 cell noCPT,TDP1 cell CPT,ELG1 DNA repair,Gal4-VP16 FLuc,ALOX12 inh
Cc1ccc(C)c(NC(=O)c2cc(S(=O)(=O)NCCC3=CCCCC3)ccc2F)c1,/,21µM*,?,/,/,?
N#Cc1cccnc1N1CCN(Cc2ccc(F)c(F)c2)C(CCO)C1 (centres undefined),/,/,/,/,/,24%
CCOc1cc(C=C(C(=O)OC)C(=O)OC)ccc1OCc1ccc([N+](=O)[O-])cc1,?,12µM*,6.5µM*,21µM*,?,0%
O=C(Nc1ccc(Nc2ccccc2)cc1)c1cc[n+]([O-])cc1,/,/,/,/,/,-17%
CC(C)C(NC(=O)c1ccc(Cl)cc1)C(C)C,/,/,/,/,/,-33%
CC(=O)N1CCCc2cc(S(=O)(=O)NCc3cccc(C)c3)ccc21,/,21µM*,?,/,/,-1%
COc1cccc(N2CCN(C(=O)c3ccc(CS(=O)Cc4ccc(C)cc4)o3)CC2)c1 (centres undefined),3%,?,?,15µM*,-3%,-30%
Cc1cccc(N2C(=O)CCSC23C(=O)N(Cc2ccc(F)cc2)c2ccccc23)c1 (centres undefined),/,6.5µM*,9.2µM*,/,/,0%
O=C(NNC(=O)c1cccs1)c1csc(N2CCOCC2)n1,/,-1%,-20%,21%,/,-2%
CCn1nccc1C(=O)N1CCCC(COc2ccccc2C(=O)NC(C)C)C1 (centres undefined),/,/,/,/,/,-3%
COc1ccc(NC(=O)c2nc(C)c(C3(C)CC(c4cccnc4)=NO3)s2)cc1 (centres undefined),27%,3.7µM*,5.8µM*,?,-5%,2%
c1ccc2c(-c3cn(CC4CNCCO4)nn3)ccnc2c1 (centres undefined),/,/,/,/,/,-13%
COC(=O)C1=CN(c2ccccc2OC)C(N)=C(C#N)C1c1cccc([N+](=O)[O-])c1 (centres undefined),/,1.3µM*,0.82µM*,/,/,?
C=CCN(CC=C)C(=S)NC(=O)c1ccc(-c2ccccc2)cc1,0.5µM*,6.5µM*,5.8µM*,-1%,1µM*,?
Cc1c(C)c2ccc(OCC(=O)N3CCOCC3)c(C)c2oc1=O,11%,-16%,-9%,-14%,1%[10 µM],6%
COc1cc(OC)cc(C(=O)Nc2ccc(-c3nc4cc(C(C)C)ccc4o3)cc2)c1,/,21µM*,21µM*,/,/,-5%
COc1ccccc1-c1noc(CCC(=O)Nc2ccccc2Cl)n1,10%,-3%,-10%,-13%,-3%[0.365 µM],?
COc1ccc(Cn2c(C(=O)O)c(CNCc3ccc(SC)cc3)c3ccc(OC)cc32)cc1,/,5.8µM*,5.2µM*,/,/,0%
COc1cccc(C(=O)NC(=S)Nc2ccc(Cl)c(C(=O)O)c2)c1,-3%,-6%,-3%,/,-12%,?
Cc1ccccc1-c1nc(CN(Cc2c(C)nn(C)c2C)C2CC2)c(C)o1,5.6µM*,23µM*,?,?,13µM*,4%
CCOC(=O)NC(CN)c1ccccc1 (centres undefined),/,/,/,/,/,9%
CCOC(=O)c1c(-c2cccs2)csc1NC(=O)CC(C)C,31%,21µM*,18µM*,0%,-6%,0%
Cc1cccc(N2CCN(C(=O)CCN3C(=S)NC(C)(C)CC3C)CC2)c1C (centres undefined),4.5µM*,?,?,?,?,?
COc1cccc(C(=O)COC(=O)C(CC(=O)c2ccccc2)Nc2ccc(F)cc2)c1 (centres undefined),/,/,/,/,/,-23%
Cc1cc(NC(=O)CSc2nccn2-c2cccc(Cl)c2)on1,/,/,/,/,/,3%
SMILES,RORgamma inh,TDP1 cell noCPT,TDP1 cell CPT,ELG1 DNA repair,Gal4-VP16 FLuc,ALOX12 inh
CCCCC(c1nc2ccccc2[nH]1)n1c(-c2ccccc2)nc2cc(C)c(C)cc21 (centres undefined),/,23µM*,15µM*,/,/,-6%
C=CCNC(=S)Nc1ccc(Cl)c(Cl)c1,/,/,/,/,/,50%
O=C(Nc1ccccc1Cl)C1CCCN(c2ncnc3c2nc2n3CCCCC2)C1 (centres undefined),28%,15µM*,?,?,-4%,5%
Cc1cnc(C2CCOCC2)n1CC1CCN(S(=O)(=O)c2cccnc2)CC1,/,/,/,/,/,28%
CCOc1ccc(-c2nc(SCC(=O)Nc3ccc4c(c3)OCO4)c(-c3ccc(F)cc3)[nH]2)cc1,/,?,-19%,/,/,1%
C(=C\c1cccs1)/c1ccc2ccccc2n1,/,/,/,/,/,5%
Cc1cccc(NC(=O)CSc2nc3nccnc3c(=O)n2CCc2ccccc2)c1,/,/,/,/,/,-7%
CN(C)c1cc[n+](CC(=O)c2ccc(Br)cc2)cc1,5%,?,16µM*,9.2µM*,-6%,3%
CCCCNS(=O)(=O)c1ccc2nc(SCC(=O)Nc3ccccc3)[nH]c2c1,?,16µM*,-1%,?,-11%,-24%
O=C1NC2(CCCCC2)N(C(=O)c2ccccc2Br)C2=C1CCCC2,/,/,/,/,/,-3%
COC(=O)C(O)(c1ccc(NC(=O)c2ccc(F)cc2)cc1)C(F)(F)F (centres undefined),/,/,/,/,/,-7%
c1ccc(OCc2nn3c(CN4CCOCC4)nnc3s2)cc1,/,/,/,/,/,10µM*
C=CCSc1nnc(NC(=O)c2cc(=O)c3cc(CC)ccc3o2)s1,/,/,/,/,/,14%
COc1ccc([C@@H](C)NC(=O)c2ccc3oc(C(C)C)nc3c2)cc1,5%,16µM*,?,0%,?,9%
CCCCCn1c(NCc2ccccc2OC)nc2ccccc21,/,21µM*,?,/,/,6%
CCCCNc1nc(-c2ccncc2)nc2ccccc12,/,/,/,/,/,-9%
Cc1cc(C)nc(N/N=C/c2ccccc2OCC(=O)O)n1,-24%,23%,-2%,1%,-6%,12%
Cc1ccc(CNC(C)CN2CCCCC2)cc1 (centres undefined),/,/,/,/,/,-29%
CCOc1ccccc1N1CCN(c2nc(N)c(C#N)c(CC#N)c2C#N)CC1,0%,21µM*,?,-28%,-9%,-14%
Cc1ccc(C(=O)CC2(O)C(=O)N(CN3CCOCC3)c3ccccc32)s1 (centres undefined),/,/,/,/,/,33%
CN1CCc2c(sc3nc(SCC(=O)N4CCCCC4)n(-c4ccccc4)c(=O)c23)C1,1%,-26%,?,-23%,1%,91%
O=C(NCc1nc2ccccc2[nH]1)C1=C[C@@H](c2csc3ccccc23)C[C@@H](OCc2ccc(CO)cc2)O1,-12%,21µM*,?,?,19%,0%
Cc1cccc(-c2n[nH]c(=S)n2C)c1,?,-2%,-12%,-4%,?,?
